From PubChem BioAssay
In the library only some 0.54% were active in any assay of this set; here they are far more common.
PvdQ acylase: P. aeruginosa PvdQ acylase inhibition; purified PvdQ acylase, fluorescence plate reader; hit rate 0.063% among 340,000; inhibition, % at 10 µM; in the data active = inhibition above about 30%, passing the limit was not always enough; inconclusive = no clear call, values can overlap the other calls;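 note: 0% = vehicle neutral wells and 100% = reference inhibitor wells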
Rtt109 Vps75: C. albicans Rtt109 histone acetyltransferase inhibition; purified Rtt109/Vps75, ThioGlo CoA-SH fluorescence, 4 h; Q5AAJ8; hit rate 0.16% among 330,000; inhibition, % at 34.9 µM; AID 540336;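 active = inhibition of at least 50% in every replicate; inconclusive = best replicate reaches 50% inhibition but some replicates fall short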
PDI turbidity: inhibitors of human protein disulfide isomerase; P07237; inhibition, % at 10 µM; hit rate 0.052% among 350,000; PDI insulin aggregation turbidity, A650, 90 min;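 active = mean inhibition across replicates of 30% or more, whatever share of single replicates reach that level; inconclusive = mean inhibition below 30% while every single replicate reaches 30%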
Target sequence (P07237 whole entry, looked up): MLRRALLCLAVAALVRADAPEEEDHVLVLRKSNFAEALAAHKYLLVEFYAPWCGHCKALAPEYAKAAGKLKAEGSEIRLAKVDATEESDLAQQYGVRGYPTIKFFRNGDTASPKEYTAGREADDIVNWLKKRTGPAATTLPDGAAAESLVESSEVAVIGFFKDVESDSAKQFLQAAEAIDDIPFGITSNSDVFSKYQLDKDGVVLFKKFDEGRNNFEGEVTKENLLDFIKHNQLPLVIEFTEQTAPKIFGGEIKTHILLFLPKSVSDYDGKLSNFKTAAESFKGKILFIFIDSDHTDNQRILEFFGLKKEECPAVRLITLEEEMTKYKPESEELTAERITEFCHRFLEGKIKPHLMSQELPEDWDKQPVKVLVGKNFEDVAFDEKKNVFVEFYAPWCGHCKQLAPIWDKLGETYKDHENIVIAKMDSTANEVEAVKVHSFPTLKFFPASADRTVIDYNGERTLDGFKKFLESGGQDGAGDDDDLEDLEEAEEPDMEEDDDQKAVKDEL
Efflux pump mplx: inhibitors of Candida antifungal efflux pumps expressed in yeast; S. cerevisiae Candida pump triplex, Nile Red efflux; inhibition, % at 10 µM; hit rate 0.44% among 330,000; AID 485275;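 active = plate passing quality check with inhibition over a set limit, or well fluorescence over plate mean plus 4 SD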;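 note: Nile Red retained in pooled yeast measured as flow cytometry median fluorescence; 0% = buffer negative control and 100% = Enniatin B positive control; higher means more Nile Red kept so more efflux inhibition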
ERp5 inh: inhibitors of human ERp5; Q15084; ERp5 insulin aggregation, absorbance 650 nm, 90 min; inhibition, % at 9.99 µM; hit rate 0.05% among 350,000;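 active = mean replicate inhibition above about 25%, with every replicate also reaching it, limit read from the data, passing the limit was not always enough; inconclusive = only one of those two criteria met; inactive = neither criterion met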
The depositor's hits bear a star; ? = inconclusive; · = not tested or not shown.

SMILES	PvdQ acylase	Rtt109 Vps75	PDI turbidity	Efflux pump mplx	ERp5 inh
COc1ccc(CN(C)C[C@H]2OCCCC[C@H](C)Oc3ccc(NS(=O)(=O)c4cccs4)cc3C(=O)N([C@H](C)CO)C[C@H]2C)cc1	·	·	·	·	-6.0
C#CCOCCOCCOCCNc1nc(N2CCN(C(=O)CCCCCCCCCCNC(=O)[C@H](CCCN=C(N)N)n3cc(C[C@@H](C)CC)nn3)CC2)nc(N2CCN(C(=O)CCCCCCCCCCNC(=O)[C@@H]([C@H](C)CC)n3cc(CCCCCN)nn3)CC2)n1	·	·	·	4.8*	·
O=c1oc(-c2ccccc2Cl)nc2ccsc12	17.2	11.9	-2.8	0.2	·
CCC(=O)N1C[C@H]2[C@@H](c3ccccc31)[C@H](CO)N2C(=O)Nc1ccccc1	·	·	·	·	0.6
C#CCOCCOCCOCCNc1nc(N2CCN(C(=O)[C@H](CCCN=C(N)N)n3cc(C(N)[C@@H](C)CC)nn3)CC2)nc(N2CCN(C(=O)[C@H](CCCCN)n3cc([C@@H](N)CC(N)=O)nn3)CC2)n1 (stereo not given in full)	-0.2	80.3*	3.0	-0.3	1.2
O=C(C[C@@H]1C=C[C@@H](NS(=O)(=O)c2ccccc2)[C@@H](CO)O1)N1CCc2ccccc2C1	·	·	·	·	4.9
O=C(C[C@@H]1C=C[C@H](NS(=O)(=O)c2ccccc2)[C@@H](CO)O1)N1CCC(Cc2ccccc2)CC1	·	·	·	·	3.3
COc1ccc(-n2sc3ccc(F)cc3c2=O)cc1	8.1	159.2*	-4.2	0.0	3.6
O=C(CSCc1ccco1)N1CCc2ccccc21	86.3*	4.8	0.5	0.2	·
COc1ccc2c3c([nH]c2c1)[C@@H](CO)N(C(=O)c1ccccc1)CC31CN(C)C1	·	·	·	·	4.5
CCOc1ccccc1/C=N/NC(=O)c1nnn(-c2nonc2N)c1CN1CCCC1	0.3	5.5	-6.0	0.1	·
COc1ccc2c3c(n(C)c2c1)[C@H](CO)NCC31CN(C(=O)Nc2ccc(F)cc2F)C1	·	·	·	·	-1.1
C#CCOCCOCCOCCNc1nc(N2CCN(C(=O)CCCCCCCCCCNC(=O)[C@H](CO)n3cc(CCCCCN)nn3)CC2)nc(N2CCN(C(=O)CCCCCCCCCCNC(=O)[C@H](CCCN=C(N)N)n3cc(C[C@@H](C)CC)nn3)CC2)n1	·	·	·	0.1	·
Brc1ccc(-c2nnc(-c3ccco3)o2)cc1	90.1*	-7.9	-1.0	0.0	·
CCOC(=O)c1c(C)[nH]c(C)c1C(=O)COC(=O)/C=C/c1ccc(OC(F)F)cc1	9.7	4.1	-3.2	0.2	-3.4
COc1ccc(NS(=O)(=O)c2ccc(Oc3cccc(C(=O)O)c3)cc2)cc1	1.7	-5.0	2.6	0.1	1.6
CCOC(=O)C1=C(C)N=c2s/c(=C/c3ccc(OCC(=O)O)cc3)c(=O)n2C1c1cc(OC)c(OC)c(OC)c1 (stereo not given)	14.8	68.3*	23.9	0.2	3.9
COc1ccccc1C(=O)/C=C/c1ccc(N2CCCCC2)c([N+](=O)[O-])c1	4.5	-1.8	-6.4	-0.1	-7.0
Cc1ccc(CCNC(=O)CCS(=O)(=O)c2ccc(Br)cc2)cc1	30.5*	·	-6.1	-0.1	-0.3
COc1cc(/C=N/N2C(=O)CSC2=S)ccc1O	-9.2	25.1	-1.1	0.1	·
O=C(C[C@@H]1C[C@H]2c3cc(NC(=O)Nc4ccccc4)ccc3O[C@H]2[C@H](CO)O1)NCc1ccncc1	·	·	·	·	-3.5
O=S(=O)(c1cc(F)ccc1F)N1CCN(c2ncccn2)CC1	2.0	18.3	34.1*	-0.1	-1.9
O=C(O)CCc1ccc(-c2ccccc2)o1	-10.9	78.0*	8.0	0.1	·
CCN(c1ccc(OC)cc1)S(=O)(=O)c1nnc(NC(=O)COc2ccc(C)cc2)s1	4.5	56.6*	-5.7	0.0	0.2
COc1cc(NC(=O)COc2c(C)cc(C)cc2[N+](=O)[O-])c(OC)cc1Cl	3.2	51.6*	11.6	0.1	-1.1
SMILES	PvdQ acylase	Rtt109 Vps75	PDI turbidity	Efflux pump mplx	ERp5 inh
COCC(=O)Nc1ccc2c(c1)OC[C@H](C)N(C(=O)NC(C)C)C[C@H](C)[C@@H](OC)CN(C)C2=O	·	·	·	·	1.8
CCN(CC)c1ccc(NC(=O)/C=C\c2ccccc2Cl)cc1	-2.3	2.0	-4.2	0.0	·
Cc1cc(NC(=O)CCC(=O)N(Cc2ccco2)C(C(=O)NC2CCCCC2)c2cccs2)no1 (stereo not given)	-13.0	0.9	1.2	0.2	-1.8
O=C(Cc1ccncc1)NCC[C@@H]1CC[C@H](NC(=O)C2CCCCC2)[C@H](CO)O1	·	·	·	·	19.6
CC(C)[C@@H]1CN=C(N)N1C[C@@H]1CCCN1C[C@H](C)N1C[C@@H](Cc2ccccc2)N(CCc2ccc(Cl)c(Cl)c2)C1=N	-5.3	-7.9	-2.2	0.5	·
COCCNS(=O)(=O)c1ccc2c(c1)C(=NO)c1cc(S(=O)(=O)NCCOC)ccc1-2	-25.7	52.5*	9.6	0.1	0.4
CCOC(=O)c1ccc(N=c2scc(C)n2CC)cc1	-7.5	-4.9	-1.9	0.2	0.3
C#CCOCCOCCOCCNc1nc(N2CCN(C(=O)CCCCCCCCCCNC(=O)[C@H]([C@@H](C)CC)n3cc(CCCCN=C(N)N)nn3)CC2)nc(N2CCN(C(=O)CCCCCCCCCCNC(=O)[C@H](CCCN=C(N)N)n3cc(C[C@@H](C)CC)nn3)CC2)n1	·	·	·	6.2*	·
C/C=C/[C@@H](CC(=O)N1Cc2ccccc2C[C@H]1CO)[Si](C)(C)c1ccc(OC)cc1	·	·	·	·	5.7
CCOC(=O)c1ccc(N=C2C(=S)N(c3ccc(C(=O)OCC)cc3)C(=N)N2/N=C/c2ccccc2)cc1	5.6	63.7*	-5.6	-0.1	·
C[C@H](CO)N1C[C@H](C)[C@@H](CN(C)Cc2ccncc2)Oc2cc(-c3ccccc3F)ccc2S1(=O)=O	·	·	·	·	4.3
CN=C1S/C(=C\c2ccc(SC)cc2)C(=O)N1C	48.2*	-4.7	-2.9	0.6	3.6
CCOC(=O)c1oc2cccc(O)c2c1CN(Cc1ccccc1)C(C)=O	-15.8	7.1	51.8*	0.0	·
COc1ccccc1N(C(=O)c1snc(C(N)=O)c1N)C(C(=O)NC1CCCCC1)c1cccc(OC)c1OC (stereo not given)	2.4	53.3*	0.1	-0.1	2.4
N#Cc1cc([N+](=O)[O-])ccc1Oc1cccc(/C=N/NC(=O)c2cccc(Cl)c2)c1	63.0*	-1.1	-1.4	0.0	·
C/C(=N\NC(=O)CCc1ccccc1)C1C(=O)c2ccccc2C1=O	5.4	-3.6	-0.4	0.0	-1.1
O=C(C[C@H]1C[C@@H]2c3cc(NC(=O)NC4CCCCC4)ccc3O[C@@H]2[C@H](CO)O1)NCc1ccccn1	·	·	·	·	6.9
CCOC(=O)C1=C(c2ccccc2)N=c2s/c(=C\c3cccc(O)c3)c(=O)n2C1c1cccs1 (stereo not given)	-4.5	3.4	60.7*	0.1	·
CC/C=C(/NC(C)=O)c1ccccc1	-10.4	1.1	1.3	-0.4	-0.2
CC(=O)NC[C@H]1[C@@H](c2ccc(-c3ccccc3F)cc2)[C@@H](CO)N1C(C)=O	·	·	·	·	-1.3
COc1ccc2c3c(n(C)c2c1)[C@H](CO)N(C(=O)NC(C)C)CC31CCN(CC2CCCC2)CC1	·	·	·	·	-11.0
Cc1nonc1OCCn1c([N+](=O)[O-])cnc1C	1.6	52.6*	-12.6	0.0	3.3
C[C@H](O)C#Cc1ccc2c(c1)O[C@H](CN(C)Cc1ccc(-c3ccccc3)cc1)[C@H](C)CN([C@@H](C)CO)S2(=O)=O	·	·	·	·	-4.8
O=C(/C=C/c1ccc(N2CCCCC2)c([N+](=O)[O-])c1)c1ccc(O)cc1	-2.1	0.9	84.7*	0.2	-1.1
